“And” between values parts separate entries of the source, which are not always exact repeats. Identical values can stand only once. The source made the active and inactive calls. Unless noted, the call rests on the fitted dose curve; in most records, active means well fitted curve in the direction sought with a large enough effect in the repeat runs; inconclusive means weak or mixed curves; inactive means no such curve, though single readings can be large; an effect the other way counts as inactive or inconclusive.
Key:
[1] = qHTS assay to identify small molecule antagonists of the glucocorticoid receptor (GR) signaling pathway - cell viability counter screen (AID 720693); further: nearly all actives have a fitted effect of over 55% in size; further: potency means the concentration at half of the fitted maximal effect
[2] = qHTS assay for identifying genotoxic compounds that show differential cytotoxicity against isogenic chicken DT40 cell lines with known DNA damage response pathways - wild type cell line (AID 743012); further: nearly all actives have a fitted effect of over 60% in size; further: potency means the concentration at half of the fitted maximal effect
Summary of the method: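 300 wt DT40 cells/well; cpd (DMSO) pintool-transferred after ~0.5 h at 37 C/5% CO2; 40 h incubation; CellTiter-Glo added, 30 min RT; luminescence read.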

[3] = qHTS assay for identifying genotoxic compounds that show differential cytotoxicity against isogenic chicken DT40 cell lines with known DNA damage response pathways - Rev3 mutant cell line (AID 743014); further: nearly all actives have a fitted effect of over 55% in size; further: potency means the concentration at half of the fitted maximal effect
[4] = qHTS assay for identifying genotoxic compounds that show differential cytotoxicity against isogenic chicken DT40 cell lines with known DNA damage response pathways - Rad54/Ku70 mutant cell line (AID 743015); further: nearly all actives have a fitted effect of over 60% in size; further: potency means the concentration at half of the fitted maximal effect
[5] = qHTS assay to identify small molecule antagonists of the androgen receptor (AR) signaling pathway - cell viability counter screen (AID 743033; further: nearly all actives have a fitted effect of over 45% in size; further: potency means the concentration at half of the fitted maximal effect)
[6] = biological target: Androgen receptor (Homo sapiens) (UniProt P10275); assay: qHTS assay to identify small molecule agonists of the androgen receptor (AR) signaling pathway using the MDA cell line (AID 743040; further: on the % scale 0 is the no-effect control and ±100 the full control effect; nearly all actives have a fitted effect of over 20% in size)
Sequence of Androgen receptor (Homo sapiens) (P10275 whole entry, looked up): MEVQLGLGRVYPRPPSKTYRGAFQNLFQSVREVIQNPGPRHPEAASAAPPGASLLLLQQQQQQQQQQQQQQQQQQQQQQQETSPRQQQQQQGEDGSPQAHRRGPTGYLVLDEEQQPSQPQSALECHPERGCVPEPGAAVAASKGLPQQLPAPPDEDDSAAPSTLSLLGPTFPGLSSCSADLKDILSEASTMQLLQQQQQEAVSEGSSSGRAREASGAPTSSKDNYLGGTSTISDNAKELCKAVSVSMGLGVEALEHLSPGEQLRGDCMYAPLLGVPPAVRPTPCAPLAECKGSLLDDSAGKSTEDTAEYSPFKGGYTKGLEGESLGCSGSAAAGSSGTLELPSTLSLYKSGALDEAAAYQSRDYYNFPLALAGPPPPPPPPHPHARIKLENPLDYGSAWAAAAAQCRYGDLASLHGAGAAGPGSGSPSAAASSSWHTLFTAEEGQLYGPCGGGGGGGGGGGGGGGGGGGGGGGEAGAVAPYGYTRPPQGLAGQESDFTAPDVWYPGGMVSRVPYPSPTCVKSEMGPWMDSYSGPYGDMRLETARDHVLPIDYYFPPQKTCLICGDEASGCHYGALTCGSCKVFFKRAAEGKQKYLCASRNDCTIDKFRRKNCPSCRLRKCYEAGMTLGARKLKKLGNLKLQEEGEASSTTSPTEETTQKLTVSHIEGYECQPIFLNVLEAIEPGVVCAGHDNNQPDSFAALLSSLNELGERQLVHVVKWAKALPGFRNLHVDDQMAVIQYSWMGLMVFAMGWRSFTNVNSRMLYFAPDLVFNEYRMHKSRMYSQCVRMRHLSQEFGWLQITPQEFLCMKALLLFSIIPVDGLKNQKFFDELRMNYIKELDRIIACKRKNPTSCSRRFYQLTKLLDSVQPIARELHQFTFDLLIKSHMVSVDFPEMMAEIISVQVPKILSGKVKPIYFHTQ
Summary of the method: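 Stable MMTV-luciferase reporter in MDA-kb2 cells; note the promoter carries GR as well as AR response elements. 16 h compound treatment, 37C, 0% CO2; ONE-Glo luminescence endpoint.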

[7] = qHTS assay to identify small molecule antagonists of the thyroid receptor (TR) signaling pathway - cell viability counter screen (AID 743064); further: nearly all actives have a fitted effect of over 50% in size; further: potency means the concentration at half of the fitted maximal effect
Summary of the method: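 GH3.TRE-Luc rat pituitary cells dosed after 4 hr plating, co-stimulated with T3 at 1 nM final, incubated 23.5 h at 37 C. Viability measured in the same wells by CellTiter-Fluor fluorescence after 30 min further at 37 C.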

[8] = qHTS assay to identify small molecule antagonists of the thyroid receptor (TR) signaling pathway (AID 743065); further: nearly all actives have a fitted effect of over 55% in size; further: potency means the concentration at half of the fitted maximal effect
Summary of the method: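 Antagonism measured as loss of luciferase signal in GH3 cells stably carrying a TRE-luciferase reporter, co-treated with compound and T3 (1 nM final) for 23.5 h at 37 C. Viability was read in the same well by CellTiter-Fluor.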

[9] = system: thyroid hormone receptor (rat, GH3 cells); assay: qHTS assay to identify small molecule agonists of the thyroid receptor (TR) signaling pathway (AID 743066; calls by dose curve; further: on the % scale 0 is the no-effect control and ±100 the full control effect)
[10] = qHTS assay to identify small molecule antagonists of the estrogen receptor alpha (ER-alpha) signaling pathway - cell viability counter screen (AID 743074; calls by dose curve; further: nearly all actives have a fitted effect of over 45% in size; further: potency means the concentration at half of the fitted maximal effect)
[11] = qHTS assay to identify small molecule antagonists of the estrogen receptor alpha (ER-alpha) signaling pathway using the BG1 cell line - cell viability counter screen (AID 743081);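 further: compound given together with 17beta-estradiol as the ER stimulus; nearly all actives have a fitted effect of over 45% in size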; further: potency means the concentration at half of the fitted maximal effect
[12] = biological target: Aromatase (Homo sapiens) (UniProt P11511); assay: qHTS assay to identify aromatase inhibitors (AID 743083); further: nearly all actives have a fitted effect of over 55% in size; further: potency means the concentration at half of the fitted maximal effect
Sequence of Aromatase (Homo sapiens) (P11511 whole entry, looked up): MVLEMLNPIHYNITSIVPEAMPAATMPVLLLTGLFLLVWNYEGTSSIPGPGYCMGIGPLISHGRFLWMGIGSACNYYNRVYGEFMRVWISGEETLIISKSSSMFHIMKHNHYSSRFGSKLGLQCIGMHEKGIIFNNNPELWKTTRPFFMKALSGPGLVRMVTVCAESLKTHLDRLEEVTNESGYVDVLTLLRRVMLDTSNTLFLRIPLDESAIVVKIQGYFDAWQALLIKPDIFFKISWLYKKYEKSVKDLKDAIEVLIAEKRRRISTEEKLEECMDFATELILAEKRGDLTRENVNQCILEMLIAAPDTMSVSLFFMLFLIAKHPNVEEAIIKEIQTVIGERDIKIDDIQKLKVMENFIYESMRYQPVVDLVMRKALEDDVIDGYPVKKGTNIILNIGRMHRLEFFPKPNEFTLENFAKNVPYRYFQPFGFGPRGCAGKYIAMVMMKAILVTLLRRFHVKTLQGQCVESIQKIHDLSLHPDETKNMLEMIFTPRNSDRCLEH

[13] = qHTS assay to identify aromatase inhibitors - cell viability counter screen (AID 743084); further: potency means the concentration at half of the fitted maximal effect
[14] = qHTS assay to identify small molecule antagonists of the androgen receptor (AR) signaling pathway using the MDA cell line - cell viability counter screen (AID 743041; further: nearly all actives have a fitted effect of over 45% in size; further: potency means the concentration at half of the fitted maximal effect)
Summary of the method: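 Using the breast carcinoma line MDA-kb2 AR-luc, test chemicals were co-incubated with R1881 for 16 h; CellTiter-Fluor reagent, added at 15.5 h, provided a fluorescence measure of live cells.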

[15] = biological target: Androgen receptor (Homo sapiens) (UniProt P10275); assay: qHTS assay to identify small molecule antagonists of the androgen receptor (AR) signaling pathway using the MDA cell line (AID 743042; further: nearly all actives have a fitted effect of over 55% in size; further: potency means the concentration at half of the fitted maximal effect)
Summary of the method: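 Antagonist mode: compounds plus R1881 agonist added to MDA-kb2 AR-luc cells, incubated 16 h at 37C. Luciferase reporter luminescence quantified, with multiplexed CellTiter-Fluor readout for cell viability.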

[16] = biological target: Estrogen receptor (Homo sapiens) (UniProt P03372); assay: qHTS assay to identify small molecule agonists of the estrogen receptor alpha (ER-alpha) signaling pathway (AID 743075; calls by dose curve; further: potency means the concentration at half of the fitted maximal effect; on activation: on the % scale 0 is the no-effect control and ±100 the full control effect); conditions: HEK293 ER-alpha-UAS-bla, beta-lactamase FRET ratio, 18 h; activation: at 70.1 µM (top of the series)
Sequence of Estrogen receptor (Homo sapiens) (P03372 whole entry, looked up): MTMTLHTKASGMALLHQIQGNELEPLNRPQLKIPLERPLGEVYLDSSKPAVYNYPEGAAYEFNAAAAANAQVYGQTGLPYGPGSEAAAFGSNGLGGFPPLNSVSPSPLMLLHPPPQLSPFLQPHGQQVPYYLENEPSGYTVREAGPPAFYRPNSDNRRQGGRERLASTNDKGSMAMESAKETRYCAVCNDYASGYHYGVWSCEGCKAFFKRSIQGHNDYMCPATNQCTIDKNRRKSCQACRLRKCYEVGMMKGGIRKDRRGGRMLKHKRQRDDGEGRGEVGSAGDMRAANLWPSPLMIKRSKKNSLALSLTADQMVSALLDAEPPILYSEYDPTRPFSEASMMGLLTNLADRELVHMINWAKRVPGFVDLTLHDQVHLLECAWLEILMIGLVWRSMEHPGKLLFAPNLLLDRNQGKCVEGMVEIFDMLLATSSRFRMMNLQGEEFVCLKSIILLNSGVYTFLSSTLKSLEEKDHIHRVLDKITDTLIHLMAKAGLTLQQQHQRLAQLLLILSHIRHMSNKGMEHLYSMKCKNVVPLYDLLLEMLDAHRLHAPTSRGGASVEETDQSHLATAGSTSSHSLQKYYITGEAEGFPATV

[17] = biological target: Androgen receptor (Homo sapiens) (UniProt P10275); assay: qHTS assay to identify small molecule antagonists of the androgen receptor (AR) signaling pathway (AID 743035; active means well fitted inhibition curve with a large enough effect in the signal ratio in the repeat runs, not every such curve was filed as active; inconclusive means weak or mixed curves, or effect the other way; inactive means no such curve, though single readings can be large or run the other way; the % refers to the signal ratio; further: potency means the concentration at half of the fitted maximal effect)
Summary of the method: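 In this cell-based reporter screen, compounds were tested in concentration series against R1881-activated HEK293 cells expressing beta-lactamase under UAS control; after 16 h at 37C, FRET substrate was added and fluorescence read 2 h later.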

[18] = biological target: Estrogen receptor (Homo sapiens) (UniProt P03372); assay: qHTS assay to identify small molecule antagonists of the estrogen receptor alpha (ER-alpha) signaling pathway (AID 743069; active means well fitted curve in the direction sought with a large enough effect in the signal ratio in the repeat runs, not every such curve was filed as active; inconclusive means weak or mixed curves, or effect the other way; inactive means no such curve, though single readings can be large or run the other way; the % refers to the signal ratio; further: potency means the concentration at half of the fitted maximal effect)
Summary of the method: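 Fluorescence intensity from a beta-lactamase FRET substrate served as the read-out. Cells: HEK293 with stably integrated ER-alpha-UAS-bla reporter. Agonist 17beta-estradiol was co-added with compounds; incubation 18 hr at 37C, substrate 2 hr at room temperature.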

[19] = biological target: Estrogen receptor (Homo sapiens) (UniProt P03372); assay: qHTS assay to identify small molecule agonists of the estrogen receptor alpha (ER-alpha) signaling pathway using the BG1 cell line (AID 743079); conditions: BG1Luc4E2 cells, ERE-luciferase agonist, 22 h; further: on the % scale 0 is the no-effect control and ±100 the full control effect; nearly all actives have a fitted effect of over 20% in size
[20] = qHTS assay to identify small molecule antagonists of the estrogen receptor alpha (ER-alpha) signaling pathway using the BG1 cell line (AID 743080; calls by dose curve;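 further: BG1 cells stimulated with 17beta-estradiol alongside compound; on the % scale 0 is the no-effect control and ±100 the full control effect; nearly all actives have a fitted effect of over 25% in size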)
Summary of the method: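 Readout is ONE-Glo luminescence, taken 30 min at room temperature after reagent addition, preceded by a CellTiter-Fluor viability read; BG1-Luc-4E2 cells had received compound and 17beta-estradiol for 21.5 h at 37 C.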

CC/C(=C(\c1ccc(O)cc1)c1ccc(OCCN(C)C)cc1)c1ccccc1
inactive: Potency [6] | Potency [9]
active: Potency [1] 24.6 µM | Potency [2] 2.74 µM | Potency [3] 0.434 µM | Potency [4] 1.09 µM | Potency [5] 15.5 µM | Potency [7] 5.46 µM | Potency [8] 12.2 µM | Potency [10] 39 µM | Potency [11] 68.7 µM | Potency [12] 0.0217 µM | Potency [13] 48.7 µM

[Cl][Bi]([Cl])([c]1ccccc1)([c]1ccccc1)[c]1ccccc1
active: Potency [1] 48.7 µM | Potency [2] 1.36 µM | Potency [3] 2.16 µM | Potency [4] 2.42 µM | Potency [5] 12.2 µM | Potency [14] 27.1 µM | Potency [15] 13.6 µM | Potency [7] 1.71 µM | Potency [8] 0.682 µM | Potency [10] 48.7 µM | Potency [16] 6.13 µM [inconclusive] | Potency [11] 60.8 µM | Potency [12] 6.82 µM | Potency [13] 7.65 µM
inactive: Potency [6]

N#CSc1ccc(N)c([N+](=O)[O-])c1
active: Potency [1] 55.3 µM | Potency [2] 12.3 µM | Potency [3] 6.9 µM | Potency [4] 9.75 µM | Potency [5] 24.7 µM | Potency [17] 43.9 µM | Potency [14] 61.5 µM | Potency [15] 61.5 µM | Potency [7] 54.8 µM | Potency [18] 27.7 µM [inconclusive] | Potency [11] 54.8 µM | Potency [12] 27.5 µM | Potency [13] 38.8 µM
inactive: Potency [6] | Potency [9] | Potency [10] | Potency [16] | activation ([19]; at 95 µM (top of the series)) -0.741%

c1ccc(CSCc2ccccc2)cc1
inactive: Potency [1] | Potency [2] | Potency [3] | Potency [4] | Potency [5] | Potency [14] | Potency [7] | Potency [8] | Potency [9] | Potency [10] | Potency [11] | Potency [12] | Potency [13]

CC(C)(C)c1ccc(C(=O)O)cc1
inactive: Potency [1] | Potency [2] | Potency [3] | Potency [4] | Potency [5] | Potency [14] | Potency [7] | Potency [8] | Potency [9] | Potency [10] | Potency [11] | Potency [12] | Potency [13]

C[C@H](CCC(=O)O)[C@H]1CC[C@H]2[C@@H]3CC[C@@H]4C[C@H](O)CC[C@]4(C)[C@H]3CC[C@]12C
active: Potency [7] 27.2 µM and 54.5 µM | Potency [8] 17.2 µM and 30.6 µM | Potency [10] 54.9 µM
inactive: Potency [1] | Potency [2] | Potency [3] | Potency [4] | Potency [5] | Potency [14] | Potency [9] | Potency [16] | activation ([19]; at 70.3 µM (top of the series)) -1.63% and -14.3% | Potency [20] | Potency [11] | Potency [12] | Potency [13]

Clc1ccc2cc3ccccc3cc2c1
inactive: Potency [1] | Potency [2] | Potency [3] | Potency [4] | Potency [5] | Potency [6] | Potency [15] | Potency [7] | Potency [8] | Potency [9] | Potency [18] | Potency [10] | Potency [11] | Potency [12] | Potency [13]

CCCCC(CC)CN=C(N)NC(N)=NCCCCCCN=C(N)NC(N)=NCC(CC)CCCC (centres undefined)
active: Potency [1] 19 µM | Potency [2] 8.41 µM | Potency [3] 11.9 µM | Potency [4] 10.6 µM | Potency [5] 13.4 µM | Potency [14] 26.6 µM | Potency [15] 16.8 µM | Potency [7] 7.5 µM | Potency [8] 6.68 µM | Potency [10] 10.7 µM | Potency [12] 18.8 µM | Potency [13] 26.6 µM
inactive: Potency [6]

C1CCCC1
inactive: Potency [1] | Potency [2] | Potency [3] | Potency [4] | Potency [5] | Potency [14] | Potency [7] | Potency [8] | Potency [9] | Potency [10] | Potency [11] | Potency [12] | Potency [13]

CCCC/C=C/CCCCO
inactive: Potency [1] | Potency [2] | Potency [3] | Potency [4] | Potency [5] | Potency [14] | Potency [7] | Potency [8] | Potency [9] | Potency [18] | Potency [10] | Potency [16] | Potency [20] | Potency [12] | Potency [13]

O=[N+]([O-])c1ccccc1Nc1ccccc1
inactive: Potency [1] | Potency [2] | Potency [3] | Potency [4] | Potency [5] | Potency [14] | Potency [7] | Potency [8] | Potency [9] | Potency [18] | Potency [10] | Potency [16] | activation ([19]; at 70.3 µM (top of the series)) 4.1% | Potency [20] | Potency [11] | Potency [13]

CCCCCCCCCCCCCCCCCC[N+](C)(C)C
active: Potency [1] 24.6 µM | Potency [2] 2.74 µM | Potency [3] 1.37 µM | Potency [4] 2.74 µM | Potency [5] 43.8 µM | Potency [14] 48.7 µM | Potency [15] 24.4 µM | Potency [7] 12.2 µM | Potency [10] 43.8 µM | Potency [12] 21.8 µM | Potency [13] 27.4 µM
inactive: Potency [6]

Cc1cccc(S(=O)(=O)O)c1C
inactive: Potency [1] | Potency [2] | Potency [3] | Potency [4] | Potency [5] | Potency [14] | Potency [7] | Potency [8] | Potency [9] | Potency [18] | Potency [10] | Potency [16] | activation ([19]; at 70.3 µM (top of the series)) -6.85% | Potency [20] | Potency [11] | Potency [12] | Potency [13]

Reference: PubChem BioAssay (Tox21)
